Several values for one entry are separate records, joined by “and”; a condition that tells them apart may be missing. Identical values can stand only once. Among all 5,500 compounds or so, about 2,000 (36%) were called active. Another 18% or so got no clear call; they are omitted. Rule as the data show it: active = normalized growth mostly below about 0.91 (no sharp cut-off); inconclusive = no clear call, values can overlap the other calls; inactive = mostly above about 0.92. The list shows a part of the results.
Test: chemical genetic growth profiling, strain panel (AID 1159580);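 also: tested at 20 µM; growth read once vehicle control cultures reached saturation at 30 °C; 1 = growth at the plate median or of vehicle wells; lower values mean less growth of the strain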
Details: S. cerevisiae deletion strains, growth OD

Measured: normalized growth

CC(=O)Oc1ccc2c(c1OC(C)=O)OCC1(O)Cc3c(cc(OC(C)=O)c(OC(C)=O)c3OC(C)=O)C21 (configuration not stated)
inactive: locus YAL013W, strain DEP1, active compounds read low 1.02 | locus YAL021C, strain ccr4, active compounds read low 0.948 | locus YAL026C, strain drs2, active compounds read low 1.03 | locus YAL030W, strain snc1, active compounds read low 1.01 | locus YBL061C, strain skt5, active compounds read low 1.01 | locus YBR009C, strain hhf1, active compounds read low 1.01 | locus YBR021W, strain FUR4, active compounds read low 1.02 | locus YBR023C, strain chs3, active compounds read low 0.988 | locus YBR171W, strain sec66, active compounds read low 1.02 | locus YBR229C, strain ROT2, active compounds read low 1.01 | locus YBR231C, strain swc5, active compounds read low 0.975 | locus YBR279W, strain paf1, active compounds read low 0.99 | locus YCL011C, strain gbp2, active compounds read low 0.997 | locus YCL016C, strain dcc1, active compounds read low 0.982 | locus YCL029C, strain bik1, active compounds read low 0.978 | locus YCL061C, strain MRC1, active compounds read low 1 | locus YCL069W, strain vba3, active compounds read low 1.03 | locus YCR088W, strain abp1, active compounds read low 1.02 | locus YDL005C, strain med2, active compounds read low 1.01 | locus YDL035C, strain GPR1, active compounds read low 1.01 | locus YDL040C, strain nat1, active compounds read low 1.01 | locus YDL074C, strain BRE1, active compounds read low 0.973 | locus YDL101C, strain DUN1, active compounds read low 0.943 | locus YDL134C, strain PPH21, active compounds read low 0.997 | locus YDL185W, strain tfp1, active compounds read low 0.955 | locus YDL192W, strain arf1, active compounds read low 1.01 | locus YDR001C, strain nth1, active compounds read low 1.02 | locus YDR069C, strain doa4, active compounds read low 0.969 | locus YDR101C, strain arx1, active compounds read low 1.04 | locus YDR137W, strain rgp1, active compounds read low 1 | locus YDR159W, strain sac3, active compounds read low 1.06 | locus YDR162C, strain NBP2, active compounds read low 0.948 | locus YDR195W, strain ref2 1.01 | locus YDR297W, strain sur2, active compounds read low 1 | locus YDR318W, strain mcm21, active compounds read low 1.02 | locus YDR334W, strain swr1, active compounds read low 1.02 | locus YDR335W, strain msn5, active compounds read low 0.998 | locus YDR388W, active compounds read low 0.996 | locus YDR392W, strain spt3, active compounds read low 0.923 | locus YDR502C, strain sam2, active compounds read low 1 | locus YEL003W, strain gim4, active compounds read low 1 | locus YEL037C, strain rad23, active compounds read low 1.01 | locus YEL061C, strain CIN8 (second series), active compounds read low 1.01 | locus YER015W, strain faa2, active compounds read low 0.974 | locus YER016W, strain bim1, active compounds read low 1.02 | locus YER110C, active compounds read low 0.991 | locus YER111C, strain swi4, active compounds read low 0.999 | locus YER155C, strain BEM2 (second series), active compounds read low 1.02 | locus YER155C, strain BEM2, active compounds read low 1.02 | locus YER167W, strain BCK2, active compounds read low 1.01 | locus YFR010W, strain ubp6, active compounds read low 1.02 | locus YGL078C, strain dbp3, active compounds read low 0.983 | locus YGL086W, strain mad1, active compounds read low 0.986 | locus YGL167C, strain pmr1, active compounds read low 0.995 | locus YGL173C, strain kem1, active compounds read low 1.02 | locus YGL227W, strain vid30, active compounds read low 1.02 | locus YGL240W, strain doc1, active compounds read low 1.07 | locus YGL248W, strain PDE1, active compounds read low 0.965 | locus YGL253W, strain hxk2, active compounds read low 1.04 | locus YGR135W, strain pre9, active compounds read low 0.949 | locus YGR229C, strain SMI1, active compounds read low 1.07 | locus YGR252W, strain gcn5, active compounds read low 1.11 | locus YHR013C, strain ard1, active compounds read low 0.981 | locus YHR027C, strain rpn1, active compounds read low 1 | locus YHR030C, strain SLT2, active compounds read low 1.01 and 1.06 | locus YHR079C, strain IRE1 (second series), active compounds read low 0.987 | locus YHR079C, strain IRE1, active compounds read low 1.08 | locus YHR094C, strain hxt1, active compounds read low 1 | locus YHR129C, strain ARP1, active compounds read low 1.01 | locus YHR142W, strain chs7, active compounds read low 1 | locus YHR200W, strain rpn10, active compounds read low 0.983 | locus YIL066C, strain RNR3, active compounds read low 0.97 | locus YIL073C, strain SPO22, active compounds read low 0.794 | locus YIL125W, strain kgd1, active compounds read low 0.993 | locus YIR030C, strain dcg1, active compounds read low 0.986 | locus YJL092W, strain hpr5, active compounds read low 1.01 | locus YJL095W, strain BCK1 (second series), active compounds read low 1 | locus YJL095W, strain BCK1, active compounds read low 0.947 and 1.06 | locus YJL115W, strain asf1, active compounds read low 1.01 | locus YJL129C, strain trk1, active compounds read low 1.03 | locus YJL134W, strain LCB3, active compounds read low 1 | locus YJL154C, strain vps35, active compounds read low 1.01 | locus YJL164C, strain tpk1, active compounds read low 0.98 | locus YJL166W, strain qcr8, active compounds read low 1.01 | locus YJL168C, strain set2, active compounds read low 0.997 | locus YJL187C, strain SWE1 (second series), active compounds read low 0.873 | locus YJL187C, strain SWE1, active compounds read low 0.988 | locus YJR066W, strain TOR1, active compounds read low 1.04 | locus YKL009W, strain mrt4, active compounds read low 0.973 | locus YKL068W, active compounds read low 0.994 | locus YKL085W, strain MDH1 (second series), active compounds read low 0.976 | locus YKL085W, strain MDH1, active compounds read low 0.976 | locus YKL160W, strain elf1, active compounds read low 0.983 | locus YKL190W, strain CNB1, active compounds read low 0.987 | locus YKR001C, strain vps1, active compounds read low 1.04 | locus YKR026C, strain gcn3, active compounds read low 1.02 | locus YKR091W, strain srl3, active compounds read low 1.01 | locus YLL001W, strain dnm1, active compounds read low 0.978 | locus YLL026W, active compounds read low 1.01 | locus YLL041C, strain sdh2, active compounds read low 1.02 | locus YLR027C, strain aat2, active compounds read low 1.01 | locus YLR039C, strain RIC1, active compounds read low 1.06 | locus YLR058C, strain SHM2, active compounds read low 0.898 | locus YLR102C, strain apc9, active compounds read low 0.981 | locus YLR113W, strain HOG1, active compounds read low 1.04 | locus YLR221C, strain rsa3, active compounds read low 1.03 | locus YLR258W, strain gsy2, active compounds read low 1 | locus YLR262C, strain YPT6 (second series), active compounds read low 1 | locus YLR268W, strain sec22, active compounds read low 1.01 | locus YLR320W, strain mms22, active compounds read low 1.03 | locus YLR330W, strain CHS5, active compounds read low 1.02 | locus YLR342W, strain FKS1, active compounds read low 1 | locus YLR357W, strain rsc2, active compounds read low 1 | locus YLR370C, strain arc18, active compounds read low 1.01 | locus YLR371W, strain rom2, active compounds read low 0.997 | locus YLR384C, strain iki3, active compounds read low 1.01 | locus YLR418C, strain cdc73, active compounds read low 1.02 | locus YML016C, strain PPZ1, active compounds read low 0.972 | locus YML032C, strain rad52, active compounds read low 1 | locus YML120C, strain ndi1, active compounds read low 0.983 | locus YML124C, strain tub3, active compounds read low 0.988 | locus YMR058W, strain fet3, active compounds read low 1.02 | locus YMR078C, strain ctf18, active compounds read low 0.994 | locus YMR125W, strain sto1, active compounds read low 0.989 | locus YMR129W, active compounds read low 1.01 | locus YMR205C, strain PFK2, active compounds read low 0.974 | locus YMR223W, strain ubp8, active compounds read low 0.995 | locus YMR231W, strain pep5, active compounds read low 1.01 | locus YMR263W, strain SAP30, active compounds read low 1.01 | locus YMR307W, strain GAS1, active compounds read low 1.06 | locus YNL067W, strain RPL9B, active compounds read low 1.02 | locus YNL071W, strain lat1, active compounds read low 1 | locus YNL183C, strain NPR1, active compounds read low 1.03 | locus YNL209W, strain ssb2, active compounds read low 0.973 | locus YNL233W, strain BNI4, active compounds read low 1 | locus YNL248C, strain rpa49, active compounds read low 1.04 | locus YNL250W, strain rad50, active compounds read low 0.925 | locus YNL271C, strain bni1, active compounds read low 0.976 | locus YNL298W, strain CLA4, active compounds read low 1.01 | locus YNL307C, strain MCK1, active compounds read low 0.998 | locus YNL322C, strain KRE1 (second series), active compounds read low 1 | locus YNR049C, strain mso1, active compounds read low 1.03 | locus YNR052C, strain pop2, active compounds read low 0.988 | locus YOL006C, strain TOP1, active compounds read low 0.743 | locus YOL012C, strain htz1 0.406 | locus YOL147C, strain pex11, active compounds read low 0.999 | locus YOR001W, strain rrp6, active compounds read low 1.06 | locus YOR061W, strain CKA2, active compounds read low 0.981 | locus YOR069W, strain VPS5, active compounds read low 1 | locus YOR070C, strain gyp1, active compounds read low 1.01 | locus YOR080W, strain dia2, active compounds read low 1 | locus YOR083W, strain WHI5, active compounds read low 0.984 | locus YOR106W, strain vam3, active compounds read low 0.955 | locus YOR136W, strain idh2, active compounds read low 1.02 | locus YOR144C, strain elg1, active compounds read low 1 | locus YOR184W, strain ser1, active compounds read low 1.1 | locus YOR231W, strain MKK1, active compounds read low 1.08 | locus YOR265W, strain rbl2, active compounds read low 1.03 | locus YOR270C, strain vph1, active compounds read low 1.07 | locus YOR290C, strain snf2, active compounds read low 0.988 | locus YOR316C, strain cot1, active compounds read low 0.987 | locus YPL051W, strain arl3, active compounds read low 0.969 | locus YPL078C, strain atp4, active compounds read low 0.991 | locus YPL106C, strain sse1, active compounds read low 0.949 | locus YPL240C, strain hsp82, active compounds read low 1.01 | locus YPL241C, strain CIN2, active compounds read low 0.996 | locus YPL256C, strain CLN2, active compounds read low 1.05 | locus YPR119W, strain clb2, active compounds read low 0.996 | locus YPR141C, strain kar3, active compounds read low 0.989 | locus YPR163C, strain tif3, active compounds read low 1.01 | locus YPR167C, strain met16, active compounds read low 1.01 | strain wtn01, active compounds read low 0.992

— PubChem BioAssay AID1159580 (chemical genetic matrix, 2015)
